Source: PubChem BioAssay (EPA / NIEHS)
Results filed as inconclusive are left out. The source made the active and inactive calls. How the source made its calls, unless noted: active means hit-call score of the fitted dose curve at least 0.9, where 1 is the maximum; inactive means score below 0.9.

Columns and labels:
[1] = BSK_LPS_PGE2: BioMAP Diversity Plus: LPS Assay for Prostaglandin E2 (PGE2) Biomarker Activity (AID 2283082); conditions: primary human HUVEC with PBMC; actives raise or lower the signal;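 on AC50: secreted prostaglandin E2 measured by ELISA in LPS-stimulated co-culture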
Outline: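 HUVEC plus human PBMC co-culture stimulated with LPS; secreted PGE2 quantified by ELISA 24 h after chemical dosing. Activity fitted bidirectionally against DMSO baseline; parallel SRB staining (0.1% SRB after 10% TCA fixation, 560 nm) flags overt cytotoxicity.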

[2] = read-out: Macrophage colony-stimulating factor (MCSF), CSF1 (gene 1435); assay: BSK_LPS_MCSF: BioMAP Diversity Plus: LPS Assay for Macrophage colony-stimulating factor (MCSF) Biomarker Activity (AID 2283083); conditions: primary human HUVEC with PBMC; actives raise or lower the signal
Outline: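 ELISA readout of M-CSF after 24 h compound exposure in a human endothelial/PBMC co-culture. Activity, in either direction, is fitted relative to DMSO vehicle.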

[3] = read-out: Tissue Factor, F3 (gene 2152); assay: BSK_LPS_TissueFactor: BioMAP Diversity Plus: LPS Assay for Tissue Factor Biomarker Activity (AID 2283084); conditions: primary human HUVEC with PBMC; actives raise or lower the signal
Outline: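 ELISA signal for cell-surface Tissue Factor (CD142) was read 24 h after compound dosing of an LPS-stimulated human endothelial–PBMC primary co-culture. Gain or loss of signal was scored relative to DMSO.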

[4] = read-out: Tumor necrosis factor (Homo sapiens) (UniProt P01375); assay: BSK_LPS_TNFa: BioMAP Diversity Plus: LPS Assay for Tumour Necrosis Factor alpha (TNFa) Biomarker Activity (AID 2283085); conditions: primary human HUVEC with PBMC; actives raise or lower the signal
Outline: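 Human umbilical vein endothelial cells co-cultured with PBMC and stimulated with LPS. TNFa was measured by ELISA 24 h after chemical dosing, fitted bidirectionally relative to DMSO.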

CD38, CD38 (gene 952) = assay: BSK_SAg_CD38: BioMAP Diversity Plus: SAg Assay for CD38 Biomarker Activity (AID 2283087); conditions: primary human HUVEC with PBMC; actives raise or lower the signal
Outline: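 Human HUVEC plus PBMC co-culture stimulated with superantigen; CD38 measured by ELISA 24 h after chemical dosing. Fluorescence read-out, bidirectional fit against DMSO; cytotoxicity tracked in parallel by SRB and Alamar Blue.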

CD40, CD40 (gene 958) = assay: BSK_SAg_CD40: BioMAP Diversity Plus: SAg Assay for CD40 Biomarker Activity (AID 2283088); conditions: primary human HUVEC with PBMC; actives raise or lower the signal
Outline: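 Compounds were dosed onto a human primary endothelial–PBMC co-culture, and after 24 h CD40 was quantified by ELISA using a fluorescence signal. Activity in either direction was fitted relative to DMSO.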

CD69, CD69 (gene 969) = assay: BSK_SAg_CD69: BioMAP Diversity Plus: SAg Assay for CD69 Biomarker Activity (AID 2283089); conditions: primary human HUVEC with PBMC; actives raise or lower the signal;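 on AC50: cell surface CD69 protein quantified by ELISA with fluorescence detection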
Outline: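 Primary human vascular co-culture (umbilical vein endothelium with peripheral blood mononuclear cells) exposed to test chemical for 24 h. CD69 levels quantified by fluorescence ELISA; DMSO served as negative control for bidirectional fitting.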

[5] = read-out: Monocyte Chemoattractant Protein-1 (MCP1), CCL2 (gene 6347); assay: BSK_SAg_MCP1: BioMAP Diversity Plus: SAg Assay for Monocyte Chemoattractant Protein-1 (MCP1) Biomarker Activity (AID 2283090); conditions: primary human HUVEC with PBMC; actives raise or lower the signal
Outline: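 MCP-1 levels in the endothelial–PBMC SAg co-culture were quantified by ELISA at 24 h post-dosing; both increases and decreases versus DMSO scored. Cytotoxicity monitored by SRB total protein in parallel cultures.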

[6] = read-out: E-selectin (Homo sapiens) (UniProt P16581); assay: BSK_SAg_Eselectin: BioMAP Diversity Plus: SAg Assay for Eselectin Biomarker Activity (AID 2283091); conditions: primary human HUVEC with PBMC; actives raise or lower the signal
Outline: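 Co-culture: HUVEC + PBMC. Dose compound; 24 h. ELISA for E-selectin. Bidirectional fit vs DMSO.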

[7] = read-out: Monokine induced gamma interferon (MIG), CXCL9 (gene 4283); assay: BSK_SAg_MIG: BioMAP Diversity Plus: SAg Assay for Monokine induced gamma interferon (MIG) Biomarker Activity (AID 2283092); conditions: primary human HUVEC with PBMC; actives raise or lower the signal
Outline: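 Endothelial cells and PBMC were co-cultured, exposed to test chemicals, and sampled 24 h later. MIG was measured by ELISA, and responses were fitted in both directions relative to DMSO.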

[8] = BSK_SAg_PBMCCytotoxicity: PBMC Cytotoxicity Assessment in the BioMAP Diversity Plus: SAg Assay (AID 2283093); conditions: primary human HUVEC with PBMC;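 further: PBMC viability measured as Alamar Blue reduction fluorescence at 546/580 nm; fitted both ways against DMSO so a hit may be loss or gain of signal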;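 on AC50: PBMC superantigen activated with SEB plus TSST-1 one hour after compound addition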
Outline: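 HUVEC/PBMC co-culture; PBMC exposed to chemical 1 h before SEB and TSST-1 activation (20 ng/mL each), incubated 90 h, then Alamar Blue 6 h, fluorescence 546/580 nm. Bidirectional fit versus DMSO baseline.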

[9] = read-out: Interleukin-8 (IL8), CXCL8 (gene 3576); assay: BSK_SAg_IL8: BioMAP Diversity Plus: SAg Assay for Interleukin-8 (IL8) Biomarker Activity (AID 2283094); conditions: primary human HUVEC with PBMC; actives raise or lower the signal
Outline: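 Human umbilical vein endothelial cells co-cultured with PBMC, stimulated with superantigen; IL-8 measured by ELISA 24 h after chemical dosing. Bidirectional fitting versus DMSO; SRB staining in parallel cultures tracks cytotoxicity.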

[10] = BSK_SAg_Proliferation: Cell Proliferation Assessment in the BioMAP Diversity Plus: SAg Assay (AID 2283095); conditions: primary human HUVEC with PBMC
Outline: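 Human umbilical vein endothelial cells co-cultured with PBMC; sulforhodamine B total-protein staining (0.1% SRB after 10% TCA fixation, absorbance 560 nm) at 96 h in sub-confluent culture. Fitted bidirectionally against DMSO.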

[11] = BSK_SAg_SRB: Viability Assessment in the BioMAP Diversity Plus: SAg Assay (AID 2283096); conditions: primary human HUVEC with PBMC;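 further: cells read one day after compound addition; hits may be either gain or loss of signal compared with DMSO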
Outline: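 Human umbilical vein endothelial cells co-cultured with PBMC, read 24 h after compound dosing. Total protein measured by sulforhodamine B staining (0.1% SRB after 10% TCA fixation, absorbance 560 nm); bidirectional fit versus DMSO baseline.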

[12] = target: human CYP1A1, CYP1A1 (gene 1543) (UniProt P04798); assay: NVS_ADME_hCYP1A1: NovaScreen (NVS) CYP450-related Enzyme Activity (ADME) Assay for human CYP1A1 (AID 2283100; active means hit-call score of the fitted dose curve at least 0.9, where 1 is the maximum)
Sequence of human CYP1A1, CYP1A1 (gene 1543) (P04798 whole entry, looked up): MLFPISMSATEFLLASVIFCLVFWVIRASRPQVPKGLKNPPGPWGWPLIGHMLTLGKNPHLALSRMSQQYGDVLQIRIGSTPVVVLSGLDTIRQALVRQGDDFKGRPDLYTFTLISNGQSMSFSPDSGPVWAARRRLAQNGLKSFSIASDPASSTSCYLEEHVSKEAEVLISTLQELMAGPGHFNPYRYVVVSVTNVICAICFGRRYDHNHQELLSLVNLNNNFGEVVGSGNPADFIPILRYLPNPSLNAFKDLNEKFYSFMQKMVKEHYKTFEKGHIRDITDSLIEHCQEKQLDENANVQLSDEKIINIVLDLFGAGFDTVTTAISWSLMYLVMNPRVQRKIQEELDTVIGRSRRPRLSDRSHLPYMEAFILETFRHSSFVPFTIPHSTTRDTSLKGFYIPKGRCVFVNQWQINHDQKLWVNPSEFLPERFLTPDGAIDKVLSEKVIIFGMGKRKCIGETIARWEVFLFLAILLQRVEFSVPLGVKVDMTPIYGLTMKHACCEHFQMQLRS
Outline: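 Recombinant hCYP1A1 + fluorogenic substrate, cell-free; 1 h; fluorescence read. Single-point 10 uM (duplicate) → concentration series, max 20 uM. Acetonitrile negative control.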

[13] = read-out: Vascular cell adhesion molecule 1 (VCAM1), VCAM1 (gene 7412); assay: BSK_LPS_VCAM1: BioMAP Diversity Plus: LPS Assay for Vascular cell adhesion molecule 1 (VCAM1) Biomarker Activity (AID 2283086); conditions: primary human HUVEC with PBMC; actives raise or lower the signal
Outline: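 Human umbilical vein endothelial cells co-cultured with PBMC and stimulated with LPS; VCAM-1 measured by ELISA 24 h after dosing. Bidirectional curve fitting against DMSO baseline; cytotoxicity tracked in parallel by SRB total-protein staining.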

[14] = target: human CYP19A1, CYP19A1 (gene 1588) (UniProt P11511); assay: NVS_ADME_hCYP19A1: NovaScreen (NVS) CYP450-related Enzyme Activity (ADME) Assay for human CYP19A1 (AID 2283098; active means hit-call score of the fitted dose curve at least 0.9, where 1 is the maximum)
Sequence of human CYP19A1, CYP19A1 (gene 1588) (P11511 whole entry, looked up): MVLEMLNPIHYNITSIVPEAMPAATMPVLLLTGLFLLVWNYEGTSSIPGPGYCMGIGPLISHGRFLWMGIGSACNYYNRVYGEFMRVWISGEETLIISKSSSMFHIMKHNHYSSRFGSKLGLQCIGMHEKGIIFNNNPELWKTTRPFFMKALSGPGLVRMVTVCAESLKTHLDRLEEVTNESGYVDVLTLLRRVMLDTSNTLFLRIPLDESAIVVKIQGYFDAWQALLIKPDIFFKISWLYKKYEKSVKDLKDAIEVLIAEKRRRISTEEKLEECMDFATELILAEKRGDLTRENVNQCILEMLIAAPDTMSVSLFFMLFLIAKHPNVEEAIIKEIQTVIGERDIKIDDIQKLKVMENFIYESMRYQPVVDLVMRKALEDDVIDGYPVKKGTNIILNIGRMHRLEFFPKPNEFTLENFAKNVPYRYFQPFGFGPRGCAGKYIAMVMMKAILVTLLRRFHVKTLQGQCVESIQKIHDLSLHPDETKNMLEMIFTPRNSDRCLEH
Outline: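 Recombinant enzyme in a cell-free format, read 0.5 h after dosing by fluorescence from a fluorogenic substrate. Loss of signal was fitted against acetonitrile as baseline. Primary screen in duplicate at 10 uM, actives then tested in concentration series.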

[15] = target: human CYP1A2, CYP1A2 (gene 1544) (UniProt P05177); assay: NVS_ADME_hCYP1A2: NovaScreen (NVS) CYP450-related Enzyme Activity (ADME) Assay for human CYP1A2 (AID 2283102; active means hit-call score of the fitted dose curve at least 0.9, where 1 is the maximum)
Sequence of human CYP1A2, CYP1A2 (gene 1544) (P05177 whole entry, looked up): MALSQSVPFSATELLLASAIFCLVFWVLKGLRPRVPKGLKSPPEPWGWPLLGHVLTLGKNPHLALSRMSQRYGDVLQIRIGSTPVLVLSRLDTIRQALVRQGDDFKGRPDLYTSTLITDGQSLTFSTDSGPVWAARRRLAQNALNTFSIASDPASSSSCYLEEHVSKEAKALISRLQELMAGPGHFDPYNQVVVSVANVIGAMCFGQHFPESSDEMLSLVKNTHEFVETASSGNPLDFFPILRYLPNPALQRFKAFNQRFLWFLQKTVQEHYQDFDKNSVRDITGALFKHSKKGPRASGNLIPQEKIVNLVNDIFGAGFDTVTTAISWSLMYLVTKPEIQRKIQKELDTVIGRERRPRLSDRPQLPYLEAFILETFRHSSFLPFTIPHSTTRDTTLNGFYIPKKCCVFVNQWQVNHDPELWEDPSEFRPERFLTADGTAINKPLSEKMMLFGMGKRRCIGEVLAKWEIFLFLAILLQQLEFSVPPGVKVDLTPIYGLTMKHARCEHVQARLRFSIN
Outline: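 rec. hCYP1A2 (insect cells), cell-free; fluorogenic substrate; 0.5 h; FI read. Baseline = acetonitrile; signal loss = inhibition. 10 uM duplicate primary → conc. series for actives.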

Measured: AC50

Sequence of E-selectin (Homo sapiens) (P16581 whole entry, looked up): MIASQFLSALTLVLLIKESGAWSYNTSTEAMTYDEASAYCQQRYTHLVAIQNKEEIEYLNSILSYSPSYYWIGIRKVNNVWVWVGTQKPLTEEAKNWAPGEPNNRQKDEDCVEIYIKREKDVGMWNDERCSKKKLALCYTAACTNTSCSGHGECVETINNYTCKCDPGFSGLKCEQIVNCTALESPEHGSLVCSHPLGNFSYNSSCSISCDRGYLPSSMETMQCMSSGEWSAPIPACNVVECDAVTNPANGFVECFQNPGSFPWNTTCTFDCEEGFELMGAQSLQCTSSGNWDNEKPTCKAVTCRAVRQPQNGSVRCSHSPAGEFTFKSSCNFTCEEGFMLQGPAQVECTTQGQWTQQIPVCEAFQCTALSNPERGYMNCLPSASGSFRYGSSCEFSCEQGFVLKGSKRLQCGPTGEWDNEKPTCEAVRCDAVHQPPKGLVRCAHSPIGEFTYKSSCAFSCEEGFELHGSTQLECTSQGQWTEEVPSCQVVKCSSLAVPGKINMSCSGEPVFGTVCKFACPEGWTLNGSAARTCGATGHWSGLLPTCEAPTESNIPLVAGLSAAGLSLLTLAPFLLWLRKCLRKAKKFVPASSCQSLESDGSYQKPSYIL
Sequence of Tumor necrosis factor (Homo sapiens) (P01375 whole entry, looked up): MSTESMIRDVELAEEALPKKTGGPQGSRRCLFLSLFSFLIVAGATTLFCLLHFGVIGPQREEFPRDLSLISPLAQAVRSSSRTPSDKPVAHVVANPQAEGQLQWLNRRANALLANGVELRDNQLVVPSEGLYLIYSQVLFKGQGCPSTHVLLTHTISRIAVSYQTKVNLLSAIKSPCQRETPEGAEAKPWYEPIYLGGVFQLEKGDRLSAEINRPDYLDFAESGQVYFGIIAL

CC(C)CCCCCCc1ccc(O)cc1
active: [1] 6.36 µM | [2] 9.04 µM | [3] 12.3 µM | [4] 7.19 µM | CD38, CD38 (gene 952) 8.61 µM | CD40, CD40 (gene 958) 8.59 µM | CD69, CD69 (gene 969) 10.7 µM | [5] 6.52 µM | [6] 9.34 µM | [7] 9.25 µM | [8] 6.38 µM | [9] 6.55 µM | [10] 5.59 µM | [11] 13.1 µM | [12] 10.7 µM

CCOC(=O)C(C)Oc1ccc(Oc2cnc3cc(Cl)ccc3n2)cc1 (stereo not given)
not listed: [1] | [12] | [14] | [15]
inactive: all other assays above

CCCOC(=O)NCCCN(C)C
not listed: [12] | [14] | [15]
inactive: all other assays above

COC(=O)CSc1cc(N=c2sc(=O)n3n2CCCC3)c(F)cc1Cl
active: [4] 9.6 µM
not listed: [13]
inactive: all other assays above

COc1nc(C)nc(NC(=O)NS(=O)(=O)c2ccccc2OCCCl)n1
not listed: [12] | [14] | [15]
inactive: all other assays above

COC(=O)c1ccc(I)cc1S(=O)(=O)NC(=O)Nc1nc(C)nc(OC)n1
not listed: [1] | [12] | [14] | [15]
inactive: all other assays above
